# Screens (PubChem)
# Vif imaging: HIV Vif inhibition | hit rate 0.35% among 340,000 | inhibition, % at 7.49 µM | HEK293T cells, Vif self-association by quenched fluorescence, imaging, 24 h | AID 602346; in the data active = inhibition above about 50%, passing the limit was not always enough
# esBAF inh: SWI/SNF esBAF complex inhibition. mouse ES cells, Bmi1-luciferase knock-in reporter, 24 h; 100% = twice the neutral-well signal. reporter increase, % at 12.5 µM. hit rate 2% among 350,000. AID 602393; in the data active = activation above about 40%;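 also: 0% = median of the plate's neutral control wells and 100% = double that signal; a rise in the Bmi1 reporter signal indicates esBAF inhibition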
# SMARCA2 act: SMARCA2 function activation, primary screen; MG213 cells, MMTV-luciferase reporter, dexamethasone, overnight; activation, % at 9.1 µM; hit rate 1% among 370,000; in the data active = activation above about 7.8%;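 also: 0% = vehicle wells and 100% = reference activator wells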
# SKN-1 block: blocks SKN-1 activity in C. elegans; C. elegans VP596 Pgst-4::GFP/RFP ratio, acrylamide-induced, 24 h; inhibition, % at 21.8 µM; hit rate 0.49% among 360,000; AID 624304;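 active = interference check ratio from 0.5 to 1.5 plus GFP to RFP signal ratio inhibition reaching or exceeding a fixed threshold, cut at about 30% in these data, passing the limit was not always enough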
# NadD block: NadD (S. aureus) enzyme inhibition; purified NadD enzyme, colorimetric absorbance read-out; inhibition, % at 20 µM; hit rate 0.78% among 360,000; in the data active = inhibition above about 26%
# GRIN3A LBD mod: modulators (binders) of human NR3A ligand-binding domain. Tm shift relative to glycine control, % at 25 µM. NR3A LBD differential scanning fluorimetry, Tm shift; 0% = protein alone, 100% = glycine-bound protein. hit rate 2.5% among 340,000;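 active = melting temperature shift of at least 10% of the positive control shift, at one fixed dose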
# * hit, by the source's call; u = inconclusive; x = not tested or not shown. This is a sample that favours compounds with a hit; in the whole collection about 5.2% have one here.
SMILES,Vif imaging,esBAF inh,SMARCA2 act,SKN-1 block,NadD block,GRIN3A LBD mod
COC(=O)[C@@H]1[C@@H](CO)[C@@H]2Cn3c(ccc(-c4ccccc4)c3=O)[C@@H]2N1CCc1ccccc1,x,-0.3,x,x,x,x
C[C@@H]1CN([C@H](C)CO)C(=O)c2cc(C#CCN(C)C)cnc2O[C@H]1CN(C)S(C)(=O)=O,x,5.5,x,x,x,x
OC1CCCCC1Sc1nc2ccccc2s1 (centres undefined),24.6,53.5*,6.4,4.3,1.1,-1.1
O=C(N/N=C/C=C\c1ccccc1[N+](=O)[O-])c1cc(-c2ccccc2)nc2ccccc12,5.4,x,-1.0,-4.2,13.9,10.5*
O=C(OCn1ncc(Cl)c(Cl)c1=O)c1ccc(C(F)(F)F)cc1,-2.4,-9.3,5.9,-8.1,-1.5,0.8
COc1ccc(C2CC(c3ccccc3C(F)(F)F)=NN2c2ccc(S(N)(=O)=O)cc2)cc1 (centres undefined),12.2,-6.7,-6.6,17.5,11.9,18.5*
COc1ccccc1N1CCN(C(=O)C2CC2)CC1,4.8,x,0.7,-10.2,-1.2,4.8
CC(=O)Nc1ccc(Nc2ncnc3c2cnn3-c2cccc(C)c2)cc1,-9.1,-3.3,7.9*,14.5,-0.8,22.1*
OC[C@@H]1[C@@H](c2ccc(-c3cccnc3)cc2)[C@H]2CN(Cc3ccccn3)CCCCN12,x,-1.3,x,x,x,x
Cc1ccc(C)c(NC(=O)c2cc(-c3ccccc3O)n[nH]2)c1,9.7,65.1*,-0.4,3.6,2.5,4.7
O=C(NCc1cccs1)c1cc2c(s1)CS(=O)(=O)C2,7.9,x,-0.8,5.2,-3.6,15.3*
COc1cc(SC)ccc1C(=O)Nc1cccc(C)n1,-0.1,45.0*,4.2,28.4,1.7,0.1
CN(C)C(=O)C[C@H]1C=C[C@@H](NC(=O)NC2CCCCC2)[C@@H](CO)O1,x,-1.5,x,x,x,x
COc1ccc(Oc2ccc(NC(=O)c3ccccc3C)cc2)cc1,-3.3,x,0.6,-0.8,-7.1,17.1*
Cc1noc(C)c1S(=O)(=O)N(C)C[C@@H]1Oc2ccc(NS(=O)(=O)c3ccccc3)cc2CC(=O)N([C@H](C)CO)C[C@@H]1C,x,-2.9,x,x,x,x
O=C1C(Oc2ccccc2)C(c2ccc3c(c2)OCO3)N1CCc1ccc(F)cc1 (centres undefined),-3.5,x,0.0,10.3,-3.7,13.0*
O=C(C1CC1)N1CCN(c2nc3ccccc3s2)CC1,-2.6,46.3*,0.9,16.4,-3.5,-3.8
Cc1ccc(SC2=C(Sc3ccc(C)cc3)C(=O)c3ccccc3C2=O)cc1,-9.6,41.6*,4.9,6.2,6.5,-17.9
Cc1ccc(N=Nc2ccc3ccccc3c2O)cc1,-1.1,-76.7,-2.8,54.2,5.5,-8.0
COCCNC(=O)C(c1ccc(C)o1)N(Cc1ccc(OC)cc1)C(=O)Cn1nnc2ccccc21 (centres undefined),5.5,4.5,-0.1,35.2*,3.1,0.1
C=C1C(=O)[C@]23C[C@H]1CCC2[C@@]1(C)C(C[C@@H]3O)[C@](C)(C(=O)OC)CC[C@@H]1OC(C)=O (some centres undefined),39.5,-84.5,-11.1,6.1,-5.2,x
Nc1ccc2nc(Cc3ccccc3)[nH]c2c1,5.4,u,0.2,3.2,6.4,-2.6
CCOC(=O)c1sc(NC(=O)CN2CC(C)OC(C)C2)nc1C (centres undefined),-3.4,-8.5,2.3,35.4*,7.8,0.2
Cc1ccc(N(CC(=O)N2CCCCCC2)S(C)(=O)=O)cc1Cl,1.2,6.8,0.5,3.2,-2.7,0.5
COc1cc(Cl)ccc1OCc1cc(C(=O)N2CCCCCC2)no1,4.1,44.9*,-1.7,12.8,-7.8,0.1
SMILES,Vif imaging,esBAF inh,SMARCA2 act,SKN-1 block,NadD block,GRIN3A LBD mod
CC(=O)OCC(=O)Nc1ccc(C(C)=O)cc1,0.4,10.4,-0.5,5.8,3.3,3.3
CO[C@H]1CN(C)C(=O)c2cc(NS(C)(=O)=O)ccc2OC[C@@H](C)N(Cc2cccnc2)C[C@H]1C,x,-4.4,x,x,x,x
N#CCCn1cc(/C=C2\NC(=S)N(c3ccccc3)C2=O)c(-c2ccc(F)cc2)n1,-1.0,-3.1,-1.8,-21.9,2.6,10.0*
COc1ccc(NC(=O)Nc2nnc(-c3ccccc3SCc3ccccc3)s2)cc1,-9.5,x,-0.2,-4.3,21.9,21.8*
C[C@@H]1CN([C@H](C)CO)C(=O)c2cc(NS(C)(=O)=O)ccc2O[C@@H](C)CCCCO[C@@H]1CN(C)CC1CCCCC1,x,-2.7,x,x,x,x
C[C@@H]1CN([C@H](C)CO)C(=O)c2cc(NS(=O)(=O)c3cn(C)cn3)ccc2O[C@@H](C)CCCCO[C@H]1CN(C)Cc1ccccc1,x,-4.2,x,x,x,x
CCNC(=O)[C@@H]1[C@@H](CO)[C@@H]2Cn3c(ccc(C4=CCCC4)c3=O)[C@H]1N2Cc1ccncc1,x,5.9,x,x,x,x
CSc1n[nH]c(NC2=CC(=O)CCC2)n1,59.3*,-2.8,0.5,-6.3,-1.1,-3.7
O=S(=O)(NCC(c1cccs1)N1CCc2ccccc2C1)c1ccccc1 (centres undefined),8.5,x,2.5,-9.5,-2.0,14.1*
Cc1ccc(N=Cc2cccc(O)c2O)c(C)c1,-20.6,0.3,-1.4,1.1,22.7,x
CC(C)(C)C(=O)NC(=S)Nc1sc2c(c1C(N)=O)CCC2,-7.4,2.6,0.3,3.9,2.6,-25.1
O=C(Nc1ccc2c(c1)OCO2)c1cc(-c2ccc(O)cc2)on1,41.8,46.4*,4.9,6.2,5.9,18.1*
CC(C)c1ccc(NC(=O)c2csnn2)cc1,x,-12.1,2.4,3.5,7.6,3.8
CN(C)c1ccc(C2C3CCCc4ccccc4C3=NN2C)cc1 (centres undefined),u,47.4*,0.9,-10.8,2.5,1.0
CC(C)(C)c1ccc(S(=O)(=O)CCc2ccccn2)cc1,-10.8,70.5*,6.0,-5.6,6.1,-0.7
O=C(CSc1ccc(-c2ccco2)nn1)NCc1ccccc1,-9.6,0.9,-1.4,3.2,-1.6,-0.1
C[C@@H]1CN([C@H](C)CO)C(=O)c2cc(/C=C/c3ccccc3)cnc2O[C@H]1CN(C)C(=O)CN(C)C,x,0.9,x,x,x,x
COc1ccccc1-c1cn(CC[C@@H]2CC[C@@H](NC(=O)NC(C)C)[C@H](CO)O2)nn1,x,6.1,x,x,x,x
CCC(C)c1ccc2oc(-c3ccc(NC(=O)Cn4cnc5c(=O)n(C)c(=O)n(C)c54)cc3)nc2c1 (centres undefined),1.6,14.9,0.0,-6.3,-4.4,23.1*
O=C(Nc1ccc(NC(=S)NC(=O)c2cccs2)cc1)c1ccccc1,-2.6,x,-5.1,0.7,1.3,26.0*
O=C(Nc1ccc(Cl)cc1)N[C@@H]1CC[C@H](CCn2cc(C3(O)CCCC3)nn2)O[C@H]1CO,x,-3.4,x,x,x,x
Cc1cc(C)cc(NC(=O)Nc2ccc3c(c2)C(=O)N(C)[C@H]2CC[C@@H](CC(=O)O)O[C@H]2CO3)c1,x,-1.6,x,x,x,x
CCOc1ccc(-n2c(C)cc(/C=C3/C(=N)N4C(=NC3=O)SN=C4S(C)(=O)=O)c2C)cc1,-1.9,x,1.0,0.6,33.5*,-0.7
Cc1cc(C(=O)Nc2ccc3c(c2)C(=O)N(C)[C@H]2CC[C@@H](CC(=O)NCC(F)(F)F)O[C@H]2CO3)no1,x,-0.2,x,x,x,x
COc1ccc(CCNC(=O)CCN2C(=O)COc3ccccc32)cc1OC,125.6*,-2.3,-2.3,3.8,1.2,0.7
C[C@H]1CN([C@@H](C)CO)C(=O)c2cccc(NC(=O)Nc3ccc(C(F)(F)F)cc3)c2O[C@@H]1CN(C)Cc1ccc(Cl)c(Cl)c1,-6.9,4.3,-1.4,-10.2,1.1,12.3*
CCc1cccc(NC(=O)CSc2nc(C)cs2)c1,0.5,81.7*,-2.5,-8.0,3.8,x
